Records with an inconclusive call do not appear. Calls of active or inactive are those of the source. Calls follow the shape of the dose curve; as a rule, active = well fitted inhibition curve with a large enough effect; inconclusive = small, poorly fitted or top-dose-only effect; inactive = flat fitted curve, though single readings scatter.
tested on: CRL-7250; experiment: qHTS assay to identify novel small-molecules to repurpose for Merkel cell carcinoma treatment (AID 1296009); settings: MCC and control cell lines, CellTiter-Glo viability, 72 h; at 44.8 µM (top of the series) unless noted; also: nearly all actives have a fitted effect of over 60% in size
Procedure, shortened: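 Viability readout: ATP luminescence (CellTiter-Glo) after 72 hr drug exposure at 37 degree celsius. Dose-response format was 8 points for NPC and 11 points for MIPE; data normalized to in-plate controls.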

Structure (SMILES)	outcome
NC(N)=NCCC[C@H](N)C(=O)O	inactive [at 4.96 µM]
Cc1ccc(Nc2c(F)cccc2Cl)c(CC(=O)O)c1	inactive
O=C(O)CN(CCOCCOCCN(CC(=O)O)CC(=O)O)CC(=O)O	inactive [at 0.588 µM]
CCCCCCCC/C=C\CCCCCCCCN	inactive
CCC(=O)O[C@]1(C(=O)SCF)[C@H](C)C[C@H]2[C@@H]3C[C@H](F)C4=CC(=O)C=C[C@]4(C)[C@@]3(F)[C@@H](O)C[C@@]21C	inactive
N[C@@H](Cc1c[nH]c2ccc(O)cc12)C(=O)O	inactive
Nc1c2c(nc3ccccc13)CCCC2	inactive
CC(=O)[C@@]1(O)CC[C@H]2[C@@H]3CCC4=CC(=O)CC[C@]4(C)[C@H]3CC[C@@]21C	inactive
CCC(=O)O[C@]1(C(=O)COC)[C@@H](C)C[C@H]2[C@@H]3CCC4=CC(=O)C=C[C@]4(C)C3(F)[C@@H](O)C[C@@]21C (stereo partly specified)	inactive
CN(C)[C@@H](CCOc1cccc2ccccc12)c1ccccc1	inactive
COc1cccc(N(C)C(=S)Oc2ccc3c(c2)CCCC3)n1	inactive
Clc1ccc(C(Cn2ccnc2)OCc2c(Cl)cccc2Cl)c(Cl)c1 (stereo unspecified)	inactive
O=S(=O)(c1cccc2cnccc12)N1CCCNCC1	inactive
O=C(CCCN1CCN(c2ccccn2)CC1)c1ccc(F)cc1	inactive
CC1(C)OC[C@@H](COC(=O)CCc2ccc(OC[C@@H](O)CNCCNC(=O)N3CCOCC3)cc2)O1	inactive
CC(C(O)c1ccc(O)cc1)N1CCC(Cc2ccccc2)CC1 (stereo unspecified)	inactive [at 17.4 µM]
CCN1CCCC(OC(=O)C(c2ccccc2)c2ccccc2)C1 (stereo unspecified)	inactive
Cc1cccc(N(C)C(=S)Oc2ccc3ccccc3c2)c1	inactive

Structure (SMILES)	outcome
O=C(OCC(O)CO)c1ccccc1Nc1ccnc2cc(Cl)ccc12 (stereo unspecified)	inactive
CCN(CC)C(=O)c1cccc(C)c1	inactive
O=C(O)C1CCC1	inactive
Clc1ccc(C(Cn2ccnc2)OCc2ccc(Sc3ccccc3)cc2)c(Cl)c1 (stereo unspecified)	inactive
CCOC(=O)OC(C)OC1=C(C(=O)Nc2ccccn2)N(C)S(=O)(=O)c2ccccc21 (stereo unspecified)	inactive
CCOc1ccccc1O[C@H](c1ccccc1)[C@H]1CNCCO1	inactive
CCC(CN)=C(c1ccccc1)c1ccccc1	inactive
CCCCCCCCCCCCCCCCCCOCC(O)CO (stereo unspecified)	inactive
Cc1[nH]c(=O)c(C#N)cc1-c1ccc2nccn2c1	inactive
NC(CSCC(=O)O)C(=O)O (stereo unspecified)	inactive
COc1cc([C@H]2Oc3cc([C@H]4Oc5cc(O)cc(O)c5C(=O)[C@@H]4O)ccc3O[C@@H]2CO)ccc1O	inactive
C[C@@H](C1=C(CCN(C)C)Cc2ccccc21)c1ccccn1	inactive
CC(C)NCCCC1(C(N)=O)c2ccccc2-c2ccccc21	inactive
Cc1cn([C@H]2C[C@H](F)[C@@H](CO)O2)c(=O)[nH]c1=O	inactive
Cc1c(N)cccc1C(F)(F)F	inactive
CCN(CC)C(=O)N1CCN(C)CC1	inactive
Clc1ccc(C(Cn2ccnc2)OCc2ccsc2Cl)c(Cl)c1 (stereo unspecified)	inactive
C=C1C(=C/C=C2\CCC[C@]3(C)[C@@H]([C@H](C)/C=C/[C@@H](O)C4CC4)CC[C@@H]23)C[C@@H](O)C[C@@H]1O	inactive

Reference: PubChem BioAssay (NCATS)
